Test [1] in a line: NCI Yeast Anticancer Drug Screen. Data for the rad50 strain (AID 155).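 Note: 0% = growth of vehicle-only cultures of the same strain.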 Particulars: S. cerevisiae rad50 strain growth inhibition; at 50.0 µM; stronger effect = higher value. The procedure, abridged:
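Relative growth inhibition (compound vs vehicle) was measured in yeast with a defined repair-gene alteration.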

The nature of test [2]: NCI Yeast Anticancer Drug Screen. Data for the mec2-1 strain (AID 157). The note with it: S. cerevisiae mec2-1 strain, at 50.0 µM, stronger effect = higher value. The procedure, abridged:
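Growth inhibition is read against vehicle-treated controls after compound exposure of the mec2-1 yeast strain, which is defective in DNA damage repair or cell cycle control.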

Test [3] in a line: NCI Yeast Anticancer Drug Screen. Data for the sgs1 mgt1 strain (AID 161).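 Note: 0% = growth of cultures given vehicle only.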 The note with it: S. cerevisiae sgs1 mgt1 strain, at 50.0 µM, stronger effect = higher value. The procedure, abridged: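 Growth of a repair-deficient yeast mutant was monitored after compound treatment and expressed as inhibition relative to vehicle-treated cultures.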
The nature of test [4]: NCI Yeast Anticancer Drug Screen. Data for the cln2 rad14 strain (AID 165).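 Note: 0% = growth equal to vehicle treated cultures.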 The note with it: S. cerevisiae cln2 rad14 strain, at 50.0 µM, stronger effect = higher value. The gist of the method:
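Growth inhibition, relative to vehicle-treated controls, is the read-out. The test organism is a yeast strain with defined genetic alterations, cln2 rad14.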

A short description of test [5]: NCI Yeast Anticancer Drug Screen. Data for the bub3 strain (AID 167). Particulars: S. cerevisiae bub3 mutant strain, at 50.0 µM, stronger effect = higher value. The gist of the method: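 Screening used yeast with an engineered genetic alteration affecting cell cycle control. Compound-exposed cultures were compared with vehicle cultures, and reduced growth was taken as inhibition.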

Test [6] can be described thus: NCI Yeast Anticancer Drug Screen. Data for the mlh1 rad18 strain (AID 175). The note with it: S. cerevisiae mlh1 rad18 strain growth inhibition; at 50.0 µM; stronger effect = higher value. The gist of the method: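 Cells of a genetically altered yeast strain, deficient in DNA damage repair, were treated with compound. Their growth was then compared with that of vehicle-treated cultures to give inhibition.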

SMILES strings stand for the structures. Compounds without any hit were thinned out: in the full panel of roughly 79,000, 15% have a hit. A number with no mark means an inactive call. Calls of active or inactive are those of the source. Cut-off read from the data, not from the text of the source: active = growth inhibition above about 70%; inactive = the rest.

As to `CC1(C)OCC(C2CCC3(C)C4=CCC5C(C)(C)C(O)CCC5(C)C4CCC23C)CC(O)C1O` (stereo unspecified), the growth inhibition in test [1] is 59.6%; in test [2] it was 57%; in test [3], 72.3% (active); in test [4], 76.5% (active); in test [5], 64.8%; in test [6], 31.9%.

For the compound `CC1=NNC(=O)CC1C(O)c1ccc(F)cc1` (stereo unspecified), the growth inhibition was -33.5% in test [1]; 1.4% in test [2]; -10.1% in test [3]; -2.35% in test [4]; 0% in test [5]; -1.85% in test [6].

Consider `CSc1nc(C=O)nc(SC)n1`, for which the growth inhibition in test [1] was 1.25%; in test [2], -12%; in test [3] it was 9.1%; in test [4] it was -11.3%; in test [5] it was 3.45%; in test [6], -17.1%.

Take `O=C(CSc1nnc(-c2ccccc2NC(=O)C(F)(F)F)c(=O)[nH]1)NC(=O)Nc1ccccc1`: the growth inhibition in test [1] was 31.7%; in test [2], -28.8%; in test [3], 11.7%; in test [4] it was 16.3%; in test [5], -8.35%; in test [6], 23.9%.

Turning to `Nc1cccc(C(CC(=O)O)CC(=O)O)c1`, the growth inhibition in test [1] was 14.8%; in test [2] it was 10.9%; in test [3], 13%; in test [4] it was 16.7%; in test [5] it was -1.5%; in test [6], 15.8%.

For the compound `CC1(C)SCCNC1=O`, the growth inhibition is 3.35% in test [1]; 8.45% in test [2]; 8.8% in test [3]; 11.8% in test [4]; 15.8% in test [5]; 4.75% in test [6].

Consider `CCOc1ccc(NS(=O)(=O)c2ccc(F)cc2)cc1`, for which the growth inhibition is -27.4% in test [1]; -21.3% in test [2]; -26.9% in test [3]; -6.2% in test [4]; -24.1% in test [5]; 3.05% in test [6].

For `C1CCN=C(N2CCCCCC2)CC1`, the growth inhibition in test [1] was -16.9%; in test [2], -4.2%; in test [3], -5.8%; in test [4] it was -33%; in test [5] it was 13.6%; in test [6], -6.25%.

As for `COC(=O)C(Cc1nc2ccc(Cl)cc2[nH]c1=O)C(=O)C(=O)Nc1cc(C)ccc1C` (stereo unspecified), the growth inhibition in test [1] was -19.2%; in test [2] it was 4.85%; in test [3], -33%; in test [4], -35.6%; in test [5], -26.4%; in test [6] it was 14.5%.

Turning to `Cc1ncc(CSc2ccccc2N)c(CO)c1O`, the growth inhibition in test [1] is -10.8%; in test [2] it was -10.1%; in test [3] it was -22.5%; in test [4], 48.2%; in test [5], 5.5%; in test [6] it was -4.55%.

As for `CC1(C)C2CCC13CS(=O)(=O)N1O[C@]13C(=O)O2` (stereo partly specified), the growth inhibition in test [1] was 19.3%; in test [2], 2.7%; in test [3], 6.55%; in test [4], 15.1%; in test [5] it was -1.05%; in test [6] it was 31.9%.

Regarding `Cc1ccc(S(=O)(=O)OCC2CC=CCC2COC(=O)c2ccc([N+](=O)[O-])cc2)cc1` (stereo unspecified), the growth inhibition in test [1] was 33.5%; in test [2], -5.55%; in test [3], 12.1%; in test [4], 15.1%; in test [5] it was 6.6%; in test [6], 6.4%.

On to `CC(C)CN(CC(=O)NC(=O)c1ccccc1)CC(C)C`, for which the growth inhibition in test [1] was -2.1%; in test [2] it was -10.1%; in test [3], -12.2%; in test [4] it was -37.9%; in test [5], -4%; in test [6], -3.8%.

`CN(C)C(=O)OC1CCCCC1`: the growth inhibition in test [1] is -8.1%; in test [2], -9.4%; in test [3], -18.8%; in test [4], -18.7%; in test [5] it was -19.6%; in test [6], -12.6%.

Consider `O=C(NO)c1ccc([N+](=O)[O-])cc1`, for which the growth inhibition was 58.2% in test [1]; 31.1% in test [2]; 46.3% in test [3]; 7.05% in test [4]; 17.8% in test [5]; 22.2% in test [6].

Regarding `C/C(CC/C(C)=N/O)=N\O`, the growth inhibition in test [1] was 6.4%; in test [2] it was 4.25%; in test [3], -0.55%; in test [4] it was -9.45%; in test [5], 11.6%; in test [6], 9.7%.

Turning to `CC(O)(C1CC1)C(C(=O)O)c1ccccc1` (stereo unspecified), the growth inhibition is -15.4% in test [1]; -6.85% in test [2]; 1.9% in test [3]; -26.7% in test [4]; 1.55% in test [5]; 10.6% in test [6].

For the compound `O=C(NC(=O)c1cccc(Cl)c1)Nc1ccccc1`, the growth inhibition was 3.1% in test [1]; -15.1% in test [2]; -19.6% in test [3]; -22% in test [4]; -10.7% in test [5]; -5.15% in test [6].

Turning to `CN(C)CC(C)(C)C(=O)c1ccc(F)cc1`, the growth inhibition in test [1] was 5.35%; in test [2], 5.8%; in test [3], -0.1%; in test [4], 3.55%; in test [5] it was 1.7%; in test [6], 12.3%.

Consider `Cc1ccccc1C(=O)NCc1ccccc1`, for which the growth inhibition was 13.6% in test [1]; -6.7% in test [2]; 0.6% in test [3]; -27.5% in test [4]; 11.3% in test [5]; 4.25% in test [6].

For the compound `NC(=O)c1c(N)nnc(-c2ccccc2)c1-c1ccccc1`, the growth inhibition in test [1] was -6.15%; in test [2], -7.65%; in test [3] it was -5.75%; in test [4] it was -25.8%; in test [5], -3.45%; in test [6] it was -16.2%.

(Values after PubChem BioAssay (NCI).)
